Test results reported in PubChem BioAssay AID1347156 (National Center for Advancing Translational Sciences (NCATS), 2019).
Records with an inconclusive call do not appear. Calls of active or inactive are those of the source. Calls come from the whole dose curve; as a rule, active = well fitted cell-killing curve with a large enough effect; inconclusive = small, poorly fitted or top-dose-only effect; inactive = flat fitted curve, though single readings scatter.

Assay: DAPI mCherry counterscreen qHTS for Zika virus inhibitors; note: nearly all actives have a fitted effect of over 55% in size
Settings: Vero cells, DAPI nuclear count cytotoxicity, imaging 48-72 h, infected with Zika reporter virus, MOI 1; series mostly up to 32.6 µM; activity change, negative = cell loss: at the top concentration
Outline: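 Vero cells (5,000/well), plated overnight, given compounds then recombinant ZIKV-mCherry at MOI 1 for 48-72 hrs at 37 degrees C; PFA-fixed, Hoechst-stained and imaged; nuclei counted and mCherry-positive cells scored as percent infection.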
% is set by controls: 0 for no effect and ±100 for the full control effect; potency is the fitted concentration of half-maximal effect.

Structure (SMILES) | Potency | activity change, negative = cell loss
CCCCCCCOc1cc2c(cc1/C(C)=C/c1ccc(C(=O)O)cc1)C(C)(C)CCS2(=O)=O | 15.8 µM (active) | –
N#CC(C#N)=C(N)/C(C#N)=C/c1cc(O)c(O)c(O)c1 | – | -9.4% (inactive)
O=C(Nc1ccccc1)c1ccc2c(O)c(S(=O)(=O)c3ccc(Cl)cc3)c(=O)[nH]c2c1 | – | -8.31% (inactive)
CC(=O)Nc1ccc(S(=O)(=O)O)c2cc(S(=O)(=O)O)c(N=Nc3ccc(N=Nc4ccc(S(=O)(=O)O)cc4)c4ccc(S(=O)(=O)O)cc34)c(O)c12 | – | -5.95% (inactive)
COc1cc(C)c(C(=O)OC2C(C)OC(OC3CCC(C)C4C3C=C(C)C3/C(C)=C\CC/C(C)=C/C5(C)C=C(C(=O)O)C(C)CC56OC(=O)/C(=C(\O)C34C)C6=O)C(O)C2O)c(OC)c1 (stereo not given) | – | -11.1% [at 8.16 µM] (inactive)
Cc1cc(C(C#N)c2ccc(Cl)cc2)c(Cl)cc1NC(=O)c1cc(I)cc(I)c1O (stereo not given) | 8.91 µM (active) | –
Cc1ccc(NC(=O)c2ccc3c(O)c(S(=O)(=O)c4ccc(Cl)cc4)c(=O)[nH]c3c2)cc1 | – | -7.33% (inactive)
COc1cnc(-c2ccc(Cn3c(CC(C)(C)C(=O)O)c(SC(C)(C)C)c4cc(OC[C@@H]5Cc6ccccc6N5C(C)=O)ccc43)cc2)nc1 | 15.8 µM (active) | –
COc1cccc(C(=O)Nc2ccc(C(=O)OCc3cc(=O)n4nc(C5CC5)sc4n3)cc2)c1 | 5.62 µM (active) | –
C/C=C/C=C/C=C/C(=O)O[C@@H]1[C@@H](OC)C2=C(C(=O)N(C(CCC(=O)O)C(=O)O)C2)[C@@]2(C)CCCC(C)(C)[C@H]12 (stereo not given in full) | – | -13.5% [at 16.3 µM] (inactive)
O=C(O)c1c(Sc2ccccc2)c2cc(Cl)ccc2n1Cc1ccc(Cl)cc1 | 12.6 µM (active) | –
Cc1c(C2(c3cc(C(C)C)c(O)c(Br)c3C)OS(=O)(=O)c3ccccc32)cc(C(C)C)c(O)c1Br | – | -11.2% (inactive)
O=C(Nc1cccc(C(=O)Nc2ccc(S(=O)(=O)O)c3cc(S(=O)(=O)O)cc(S(=O)(=O)O)c23)c1)Nc1cccc(C(=O)Nc2ccc(S(=O)(=O)O)c3cc(S(=O)(=O)O)cc(S(=O)(=O)O)c23)c1 | – | -9.54% [at 16.3 µM] (inactive)
COc1cc(C2Nc3ccccc3-c3nnc(SCc4ccc(Cl)cc4)nc3O2)ccc1OCC(=O)O (stereo not given) | – | -19.4% (inactive)
O=C(O)c1ccc(NC(=O)c2cn(-c3ccccc3)nc2-c2ccc(Br)cc2)cc1 | 35.5 µM (active) | –
O=c1c(O)c(Br)ccc2c(Br)c(O)c(O)c(O)c12 | – | -12.3% (inactive)
O=c1c(O)c(-c2ccc(O)c(O)c2)oc2cc(O)ccc12 | – | -17.3% (inactive)
O=C(O)c1ccc(C2Nc3ccccc3-c3nnc(SCc4ccc(Cl)cc4)nc3O2)cc1 (stereo not given) | – | -17% (inactive)
CCOc1ccc(-c2ccc(Cn3c(CC(C)(C)C(=O)O)c(SC(C)(C)C)c4cc(OCc5ccc(C)cn5)ccc43)cc2)cn1 | 17.8 µM (active) | –
CC(=O)N1c2ccc(-c3ccc(C(=O)O)cc3)cc2C(Nc2ccc(Cl)cc2)CC1C (stereo not given) | 1 µM (active) | –
CCc1oc2ccccc2c1C(=O)c1cc(Br)c(O)c(Br)c1 | 11.2 µM (active) | –
COc1cc(Nc2nc3ccccc3nc2NS(=O)(=O)c2ccc(NC(=O)c3ccc(OC)c(C)c3)cc2)cc(OC)c1 | 6.31 µM (active) | –
Oc1cc2ccccc2c2ccccc12 | 10 µM (active) | –
O=C(OC1Cc2c(O)cc(O)cc2OC1c1cc(O)c(O)c(O)c1-c1c(C2Oc3cc(O)cc(O)c3CC2OC(=O)c2cc(O)c(O)c(O)c2)cc(O)c(O)c1O)c1cc(O)c(O)c(O)c1 (stereo not given) | – | -10.6% (inactive)
CCCCCCCCc1ccc(CCC(N)(CO)CO)cc1 | 10 µM (active) | –
